For 39 sequences, binding signal and Kd results are on record in PMC5913336, “True equilibrium measurement of transcription factor-DNA binding affinities using automated polarization microscopy”.

Some results are limits rather than exact numbers.

One test concerns the target T1, Br (Drosophila melanogaster, UniProt Q24206 697-775).
T1 sequence: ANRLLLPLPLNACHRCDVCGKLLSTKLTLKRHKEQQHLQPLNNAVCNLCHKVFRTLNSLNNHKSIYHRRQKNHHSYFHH
Nature of the test: FP; 33 mM phosphate pH 7.0, 90 mM NaCl, 0.01% Tween 20, 0.1 mM DTT, 0.5% agarose; room temperature. The conditions noted are these: tags: N-GST (pGEX-6P-1, kept); dsDNA, one strand shown.
For the sequence GGTATTAGAAAAC, the binding signal was 2.13 Kd / Kd of best base at the position.

Regarding GGGATTAGAAAAC, the binding signal was 1.54 Kd / Kd of best base at the position.

For the sequence GGAATTAGAATAC, the binding signal is 1.82 Kd / Kd of best base at the position.

In the case of GGAATTATAAAAC, the binding signal was 59.2 Kd / Kd of best base at the position.

As for GGAATTGGAAAAC, the binding signal is 438 Kd / Kd of best base at the position.

Take GGAATAAGAAAAC: the binding signal was > 1590 Kd / Kd of best base at the position.

On to GGAATTAGATAAC, for which the binding signal is 1.59 Kd / Kd of best base at the position.

Another test addresses T2, Hb (Drosophila melanogaster, UniProt P05084 225-364).
T2 sequence: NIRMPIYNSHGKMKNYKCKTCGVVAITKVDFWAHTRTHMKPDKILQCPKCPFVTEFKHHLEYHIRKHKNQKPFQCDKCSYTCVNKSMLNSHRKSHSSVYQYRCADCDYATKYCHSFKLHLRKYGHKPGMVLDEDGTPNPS
The description is as above. The note with it: tags: N-GST (pGEX-6P-1, kept); dsDNA, one strand shown.
For AGTTTTTTAGGA, the binding signal is 1.46 Kd / Kd of best base at the position.

With AGTTTTTCAGGC, the binding signal is 10.3 Kd / Kd of best base at the position.

In general, Kd refers to the constant that tells how readily two partners part at equilibrium. Turning to AGTTTTTTAGGC, the Kd was approximately 12.5 nM.

Consider AGTTTTTTAGAC, for which the binding signal is 1.59 Kd / Kd of best base at the position.

For the sequence AGTCTTTTAGGC, the binding signal was 8.66 Kd / Kd of best base at the position.

For the sequence AGTTTCTTAGGC, the binding signal is 9.31 Kd / Kd of best base at the position.

As for AGTTGTTTAGGC, the binding signal was 9.25 Kd / Kd of best base at the position.

Consider AGTTTGTTAGGC, for which the binding signal is 11.9 Kd / Kd of best base at the position.

AGTTTTTTTGGC: the binding signal is 6.04 Kd / Kd of best base at the position.

As for AGTTTTTTGGGC, the binding signal was 6.22 Kd / Kd of best base at the position.

In the case of AGTTTTTTCGGC, the binding signal was 5.64 Kd / Kd of best base at the position.

Turning to AGATTTTTAGGC, the binding signal was 3.22 Kd / Kd of best base at the position.

As for TGTTTTTTAGGC, the binding signal was 1.1 Kd / Kd of best base at the position.

As for ATTTTTTTAGGC, the binding signal is 1.03 Kd / Kd of best base at the position.

Regarding CGTTTTTTAGGC, the binding signal is 1.23 Kd / Kd of best base at the position.

Consider AGTTTATTAGGC, for which the binding signal was 11 Kd / Kd of best base at the position.

In the case of AGCTTTTTAGGC, the binding signal is 2.23 Kd / Kd of best base at the position.

As for AGTTTTTTATGC, the binding signal is 1.04 Kd / Kd of best base at the position.

On to AGTTTTGTAGGC, for which the binding signal was 9.72 Kd / Kd of best base at the position.

Take AGTGTTTTAGGC: the binding signal is 6.19 Kd / Kd of best base at the position.

As for AGTATTTTAGGC, the binding signal was 8.15 Kd / Kd of best base at the position.

As to AATTTTTTAGGC, the binding signal is 1.04 Kd / Kd of best base at the position.

Consider AGTTTTTTAAGC, for which the binding signal is 1.31 Kd / Kd of best base at the position.

Take AGTTTTTTACGC: the binding signal is 1.61 Kd / Kd of best base at the position.

Regarding AGTTTTTGAGGC, the binding signal was 8.32 Kd / Kd of best base at the position.

For AGTTTTTTAGTC, the binding signal is 1.14 Kd / Kd of best base at the position.

Regarding AGTTTTCTAGGC, the binding signal was 15 Kd / Kd of best base at the position.

Turning to AGTTTTTTAGCC, the binding signal was 1.11 Kd / Kd of best base at the position.

Consider AGGTTTTTAGGC, for which the binding signal was 1.26 Kd / Kd of best base at the position.

Turning to AGTTTTTTAGGT, the binding signal is 1.01 Kd / Kd of best base at the position.

AGTTTTATAGGC: the binding signal is 9.8 Kd / Kd of best base at the position.

For the sequence GGTTTTTTAGGC, the binding signal is 1.46 Kd / Kd of best base at the position.
